Compound activity from PubChem.
697 NFkB inh: lowers PMA/ionomycin-induced NF-kB signal in 697 B cells. 697 B-cell NF-kB luciferase reporter, 16 h. inhibition, % at 4 µM. actives 0.33% (n = 330,000); in the data active = inhibition above about 35%
ANO1 activ: activators or potentiators of mouse TMEM16A chloride channel | B-score at 10 µM | HEK293 TMEM16A/YFP-H148Q/I152L, iodide quench fluorescence; stronger effect = lower value | actives 0.3% (n = 340,000) | Q8BHY3;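 active = fluorescence-ratio B-score plate-corrected deviation score at least 3 library SD below zero, with starting fluorescence score within 5 deviations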;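 note: channel opened by trigger with iodide after compound preincubation; score built on the fluorescence ratio of max minus min over baseline; more negative score means more quench and so TMEM16A activation or potentiation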
KLF5 inh: suppresses KLF5 promoter-driven expression; AID 1700; actives 0.23% (n = 290,000); inhibition, % at 5 µM; DLD-1 KLF5 promoter-luciferase reporter, luminescence;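 active = inhibition above a per-plate limit of that plate's mean compound inhibition plus 3 SD, cut at about 60% in these data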;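 note: 0% = DMSO wells and 100% = LY294002 at 200 µM; higher means less KLF5 promoter-driven luciferase light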
TMEM16A inh: inhibitors of mouse TMEM16A calcium-activated chloride channel; Q8BHY3; normalized B-score (activity score, 25-100; higher = stronger inhibition) at 10 µM; HEK293 TMEM16A/YFP iodide influx fluorescence, ionomycin; actives 1.2% (n = 310,000);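 active = ratio plate-corrected score three or more library SD toward inhibition, starting fluorescence score within five deviations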;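 note: score derived from kinetic fluorescence span divided by baseline fluorescence per well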
Jurkat NFkB inh: inhibitors of the PMA/ionomycin-induced NF-kB reporter in Jurkat cells | inhibition, % at 4 µM | AID 435003 | actives 0.53% (n = 330,000) | PMA/ionomycin-induced NF-kB luciferase reporter, luminescence; in the data active = inhibition above about 50%
aSyn 5UTR inh: MLPCN primary screen, SNCA 5' untranslated region. alpha-synuclein 5'UTR reporter, inhibitor activity. inhibition, % (tested at 7.5 µM). actives 0.82% (n = 300,000). AID 1813; in the data active = inhibition above about 60%;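 note: H4 neuroglioblastoma cells stably carrying SNCA 5'UTR luciferase fusion; 0% = DMSO wells and 100% = positive control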
TMEM16A reconf: reconfirmed blocker of mouse TMEM16A calcium-activated chloride channel. HEK293 TMEM16A/YFP-H148Q, iodide quench fluorescence; ionomycin added to raise cell calcium. actives 39% (n = 2,300). AID 652189. shares compounds with TMEM16A inh. inhibition, % at 10 µM;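 active = mean duplicate percent inhibition, scaled so buffer wells are 0 and the reference blocker 100, over three buffer SD above buffer mean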
TMEM16A Ca cntr: alters calcium mobilization in TMEM16A HEK293 cells, counter-screen; calcium response (% of ionomycin), % at 10 µM; shares compounds with TMEM16A inh; TMEM16A/YFP HEK293, Fluo4 calcium mobilization; actives 2% (n = 2,300);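 active = duplicate-averaged calcium signal over 20% of the ionomycin maximum, relative to buffer baseline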;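 note: each well's signal is peak minus trough fluorescence divided by its pre-addition baseline; 0% = buffer wells and 100% = ionomycin wells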
YFP-HEK293 quench: counter-screen for TMEM16A inhibitors: effect in parental YFP-HEK293 cells. shares compounds with TMEM16A inh. iodide YFP quench, ionomycin. YFP ratio F(max-min)/F0 at 10 µM. 2,300 tested, under 10 active. AID 652233;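 active = yellow fluorescent protein signal ratio exceeding the buffer control mean by over 5 SD of those controls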;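 note: ratio is mean of duplicate wells from kinetic YFP trace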
ClC-1 inh: blocks the rat ClC-1 voltage-dependent chloride channel; ratio percent, % at 10 µM; CHO ClC-1-YFP, iodide influx fluorescence quench; iodide control reads 0, buffer control 100; AID 652236; shares compounds with TMEM16A inh; 2,300 tested, under 10 active;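 active = duplicate-mean ratio percent above the mean of iodide-only control wells, which defines zero, plus 5 of their SD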;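 note: higher percent means stronger block of ClC-1 iodide influx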
Target sequence (P35524 whole entry, looked up): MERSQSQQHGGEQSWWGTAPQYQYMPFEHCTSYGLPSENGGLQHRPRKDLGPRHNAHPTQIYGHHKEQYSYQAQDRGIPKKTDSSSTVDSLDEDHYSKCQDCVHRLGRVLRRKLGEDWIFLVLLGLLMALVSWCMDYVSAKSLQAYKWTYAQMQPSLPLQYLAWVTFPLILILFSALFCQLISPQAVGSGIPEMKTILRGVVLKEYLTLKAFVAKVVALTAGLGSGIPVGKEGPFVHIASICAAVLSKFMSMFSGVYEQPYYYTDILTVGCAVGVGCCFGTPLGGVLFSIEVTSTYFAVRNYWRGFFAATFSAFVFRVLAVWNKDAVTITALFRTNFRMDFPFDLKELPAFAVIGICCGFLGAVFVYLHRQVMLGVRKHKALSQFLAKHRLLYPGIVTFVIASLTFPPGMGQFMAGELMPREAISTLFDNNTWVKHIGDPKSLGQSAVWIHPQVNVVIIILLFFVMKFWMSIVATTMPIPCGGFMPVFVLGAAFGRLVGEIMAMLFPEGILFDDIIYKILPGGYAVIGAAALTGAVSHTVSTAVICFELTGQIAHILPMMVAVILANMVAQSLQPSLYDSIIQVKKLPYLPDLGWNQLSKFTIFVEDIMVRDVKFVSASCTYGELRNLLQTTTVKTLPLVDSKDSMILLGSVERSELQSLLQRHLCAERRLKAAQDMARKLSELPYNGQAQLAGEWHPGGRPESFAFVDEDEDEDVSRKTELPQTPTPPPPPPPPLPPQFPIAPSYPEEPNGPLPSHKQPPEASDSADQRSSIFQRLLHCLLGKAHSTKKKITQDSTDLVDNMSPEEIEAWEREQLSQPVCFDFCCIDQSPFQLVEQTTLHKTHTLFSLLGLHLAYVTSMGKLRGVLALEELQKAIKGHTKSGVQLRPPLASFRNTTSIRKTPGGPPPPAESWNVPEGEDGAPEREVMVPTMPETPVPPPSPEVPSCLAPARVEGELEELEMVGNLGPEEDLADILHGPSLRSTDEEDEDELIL
The depositor's hits bear a star; i = inactive; . = no result given. This is a sample that favours compounds with a hit; in the whole collection about 2.5% have one here.

SMILES | 697 NFkB inh | ANO1 activ | KLF5 inh | TMEM16A inh | Jurkat NFkB inh | aSyn 5UTR inh | TMEM16A reconf | TMEM16A Ca cntr | YFP-HEK293 quench | ClC-1 inh
COc1ccc(C2C3=C(CC(C)(C)CC3=O)Nc3n[nH]c(C)c32)cc1 (configuration not stated) | 9 | i | -1 | 100* | 1 | -7 | i | i | -1 | -8
CCC(NCc1cccnc1)c1ccc(OC)c(OC)c1 (configuration not stated) | . | i | . | . | . | . | . | . | . | .
CC(Oc1ccccc1)c1ccnn1S(C)(=O)=O (configuration not stated) | 4 | i | -33 | i | -3 | 1 | . | . | . | .
O=C(Nc1nc2c(F)cccc2s1)c1ccco1 | -149 | i | -119 | i | -70 | -121 | . | . | . | .
COc1cc2c(cc1OC)[C@@H](NC(=O)CCc1ccccc1)[C@H](O)C2 | 10 | . | . | . | . | . | . | . | . | .
Cc1c(C(=O)Nc2ccc3c(c2)OCCO3)sc2nc(-c3ccccc3)cn12 | -20 | i | -35 | 25* | -2 | -7 | 16%* | i | -0.94 | -12
O=C(COc1cc2oc(=O)cc(-c3ccccc3)c2cc1Cl)NCCN1CCOCC1 | -13 | i | -41 | i | 2 | 3 | . | . | . | .
Cc1cccc(OCCCSc2nc3ccc(C)cc3[nH]2)c1 | -15 | i | 1 | 100* | -6 | 16 | 33%* | i | -1 | -14
COC(=O)CCn1c(C)cc(C(=O)COc2ccccc2C(N)=O)c1C | -17 | i | -9 | i | 19 | 4 | 21%* | i | -1.2 | -8
COc1cccc(NC(=O)CN(C)C(=O)/C=C/c2ccc3ccccc3n2)c1 | 11 | i | . | i | 2 | 24 | . | . | . | .
Cc1ccc(NC(=O)CSc2nnc(-c3cccnc3)o2)c(C)c1 | 32 | i | . | i | 8 | -1 | . | . | . | .
O=C(Nc1ccncc1)c1ccc(Cl)c(S(=O)(=O)N2CCCCC2)c1 | -45 | i | . | 25* | 20 | -24 | i | i | -1 | -20
CN(Cc1nc2ccccc2n1C)C(=O)c1ccco1 | 11 | i | -10 | i | 8 | 7 | . | . | . | .
CCOc1ccc(C(=O)NCC(=O)N2CC=C(c3ccccc3)CC2)cc1OCC | 18 | i | . | i | 21 | -2 | . | . | . | .
COc1ccccc1-c1ccc(SCc2ccc(F)cc2)nn1 | -40 | i | -41 | 100* | -7 | -60 | i | i | -0.99 | -14
COc1ccc(NC(=O)CNC(=O)C2CCCCC2)cc1 | 5 | i | -34 | i | -10 | -15 | . | . | . | .
CCOc1cc(S(=O)(=O)NCCc2ccc(OC)c(OC)c2)c(OCC)cc1-n1cnnn1 | -3 | i | -2 | 25* | -4 | -3 | i | i | -0.94 | -2
Cn1nnnc1SCc1ccc(C(=O)Nc2nccs2)cc1 | 5 | i | -57 | 100* | -36 | -12 | i | i | -1 | -4
O=C1C2C(C(=O)N1/N=C/c1cc(Br)cc([N+](=O)[O-])c1O)C1C=CC2C12CC2 (configuration not stated) | 17 | i | 0 | i | 3 | -17 | 19%* | i | -0.64 | 9
S=c1[nH]c2cc(-c3ccccc3)ccc2o1 | -11 | i | -24 | 25* | -40 | -23 | i | i | -1 | -10
Cn1c(=O)oc2cc(S(=O)(=O)NCCC(=O)NC3CCCC3)ccc21 | 18 | i | -3 | 100* | 11 | 12 | i | i | -1 | -9
C=CCn1c(CCCOc2ccc(Cl)cc2Cl)nnc1SCC(=O)Nc1nccs1 | 24 | . | -10 | i | 47 | -11 | . | . | . | .
CCC(C)(C)C(=O)Nc1ncc(S(=O)(=O)c2ccc([N+](=O)[O-])cc2)s1 | -12 | i | 2 | 25* | 7 | 7 | 28%* | i | -1.2 | -10
O=C(NCCn1cc(SCc2ccccc2)c2ccccc21)c1ccccc1F | -17 | i | -20 | 25* | -27 | 2 | i | i | -1.2 | -10
CCOC(=O)N1CCC(NCCNC(=O)c2cccc(F)c2)CC1 | 13 | i | . | . | -5 | . | . | . | . | .
SMILES | 697 NFkB inh | ANO1 activ | KLF5 inh | TMEM16A inh | Jurkat NFkB inh | aSyn 5UTR inh | TMEM16A reconf | TMEM16A Ca cntr | YFP-HEK293 quench | ClC-1 inh
Cc1nc(CN(C)C(=O)c2cc(COc3ccc4ncccc4c3)on2)cs1 | -14 | i | 12 | 100* | 46 | 16 | 18%* | i | -1 | -25
COc1nc(-c2ccc(C)cc2)ccc1-c1noc(-c2ccco2)n1 | -18 | i | -15 | i | -19 | -70 | . | . | . | .
CCc1c(C(=O)Nc2nnc(C3CC3)s2)csc1C | -34 | i | -8 | 100* | -12 | -119 | i | i | -0.95 | -5
O=C(Nc1ccccc1N1CCOCC1)c1ccc([N+](=O)[O-])s1 | 9 | . | . | . | 14 | . | . | . | . | .
CC(Oc1ccc(Cl)cc1)c1ccnn1S(=O)(=O)c1ccccc1 (configuration not stated) | -12 | i | -32 | 100* | 1 | 32 | 32%* | i | -1.1 | -12
Cn1c(/C=C/c2ccc(Br)cc2)nc2ccccc2c1=O | -53 | i | -72 | i | -83 | -171 | . | . | . | .
O=C(CCc1ccccc1)Nc1ccccc1F | 2 | i | -122 | 100* | -85 | -135 | i | i | -1 | -4
Cc1ccnc(NS(=O)(=O)c2ccc3c(c2)CCO3)c1 | 4 | . | -27 | i | 20 | -13 | . | . | . | .
Cc1ccccc1OCC(=O)Nc1ccc(C)c(S(=O)(=O)N2CCCCCC2)c1 | -4 | i | . | 25* | 5 | 15 | i | i | -0.95 | -4
Cc1cc(N/N=C/c2ccc3c(c2)OCO3)nc2ccccc12 | -103 | i | -58 | i | -60 | -180 | . | . | . | .
CC(C)c1ccc(C2OCC(C)([N+](=O)[O-])CO2)cc1 (configuration not stated) | . | i | . | . | . | . | . | . | . | .
